Assay results as given in PubChem BioAssay (NCATS).
Where “and” joins values, the source holds several entries; their conditions need not be identical. Identical values can stand only once. Records with an inconclusive call do not appear. More than one record can exist for a structure, and the calls need not agree. Calls of active or inactive are those of the source. Unless noted, calls come from the whole dose curve.

Key:
[1] = Primary qHTS for inhibitors of MERS-S pseudo-typed particle cell entry (AID 1479149); note: nearly all actives have a fitted effect of over 60% in size; note: potency is the fitted concentration of half-maximal effect; for activity change, negative = inhibition: % is set by controls: 0 for no effect and ±100 for the full control effect
[2] = Primary qHTS for Vero E6 cytotoxicity: counterscreen for inhibitors of SARS-S pseudo-typed particle cell entry (AID 1479150); note: potency is the fitted concentration of half-maximal effect
[3] = Confirmatory qHTS for activators (rescue) of SARS-CoV-2 Cytopathic Effect (CPE) (AID 1508606); note: potency is the fitted concentration of half-maximal effect; nearly all actives have a fitted effect of over 70% in size
[4] = Confirmatory qHTS to identify inhibitors of SARS-CoV-2 cell entry (AID 1645844); note: potency is the fitted concentration of half-maximal effect; nearly all actives have a fitted effect of over 45% in size
Summary of the method: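 HEK293-ACE2, overnight seeding; cpd 1 h, 37C/5% CO2; + SARS-CoV-2-S MLV PP (Wuhan-Hu-1, ΔC19); 48 h; Bright-Glo luminescence. Data normalised to S PP and bald PP wells.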

[5] = Cytotoxicity counterscreen for inhibitors of SARS-CoV-2 cell entry (AID 1645845); note: nearly all actives have a fitted effect of over 50% in size
Summary of the method: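 Counterscreen run in the same HEK293-ACE2 line as the pseudotyped-particle entry assay, without particles. Viability after 48 h at 37 C was read as ATP luminescence, scaled between cell-containing and cell-free wells.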

[6] = Primary qHTS to identify inhibitors of SARS-CoV-2 cell entry (AID 1645846); details: activity change, negative = inhibition: at 57.1 µM (top of the series) unless noted; note: nearly all actives have a fitted effect of over 45% in size; note: potency is the fitted concentration of half-maximal effect
Summary of the method: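 Inhibition of spike-mediated entry was scored in human ACE2-transfected Expi293F cells. Particles were MLV-pseudotyped with Wuhan-Hu-1 S carrying a 19-aa C-terminal deletion; signal was luciferase after two days, scaled between spike PP and fusion-protein-free PP.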

[7] = VSVG counterscreen qHTS to identify inhibitors of SARS-CoV-2 cell entry (AID 1645847); note: potency is the fitted concentration of half-maximal effect; nearly all actives have a fitted effect of over 65% in size
Summary of the method: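 Luminescence from a luciferase reporter, normalised to bald particle and VSV-G pseudotyped particle wells, is the read-out. Cells are HEK293 expressing human ACE2, exposed to compound 1 h before a 48 h particle infection at 37 °C.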

[8] = Primary qHTS for inhibitors of La Crosse Virus (LACV) - induced cell death in SH-SY5Y cells (AID 1508616; active = well fitted curve in the direction sought with a large enough effect; an effect the other way counts as inactive or inconclusive;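 note: top concentration of the series differs between compounds; 0% = infected DMSO wells and 100% = uninfected DMSO wells; higher means more rescue of cells from virus-induced death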)
Summary of the method: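 Screening measures cell viability in LACV-infected SH-SY5Y cultures. Compound was added before virus (0.01 MOI), and ATP was detected by luminescence 6 days later.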

[9] = biological target: Calcium and integrin-binding protein 1 (Homo sapiens) (UniProt Q99828); assay: Primary qHTS for Identification of Calcium Integrin Binding Protein 1 (CIB1) Competitor (AID 1508620; active = well fitted curve in the direction sought with a large enough effect; an effect the other way counts as inactive or inconclusive;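 note: GST tagged CIB1 binding a fluorescein labelled alphaIIb integrin peptide tracer; top concentration of the series differs between compounds; % is set by controls: 0 for no effect and ±100 for the full control effect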)
Chain of Calcium and integrin-binding protein 1 (Homo sapiens) (Q99828 whole entry, looked up): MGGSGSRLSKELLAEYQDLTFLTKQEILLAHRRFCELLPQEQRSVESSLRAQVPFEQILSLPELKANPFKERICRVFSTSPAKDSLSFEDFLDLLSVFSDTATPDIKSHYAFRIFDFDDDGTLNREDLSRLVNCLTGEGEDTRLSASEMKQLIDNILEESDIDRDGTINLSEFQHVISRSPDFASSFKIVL
Summary of the method: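 Fluorescence polarization competition: GST-tagged CIB1 (1 uM final) preincubated with compound 15 min at room temperature, then FITC-labelled alphaIIb peptide (100 nM final) added. After 15 min at room temperature, polarization read at Ex 480/Em 540.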

[10] = Primary qHTS for small molecule stabilizers of the endoplasmic reticulum resident proteome: Secreted ER Calcium Modulated Protein (SERCaMP) assay (AID 1508630; active = well fitted curve in the direction sought with a large enough effect; an effect the other way counts as inactive or inconclusive; note: % is set by controls: 0 for no effect and ±100 for the full control effect)
Summary of the method: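 The SH-SY5Y reporter protocol was run at 3 concentrations up to 38.3 uM (primary) or 11 concentrations (follow-up): 16 h compound, 100 nM thapsigargin for 4 h, then extracellular luciferase luminescence.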

[11] = A High-Content qHTS Against Drug Library for the Identification of Small Molecules that Inhibit DYT1 Early Onset Primary Dystonia-Associated Cell Pathology (AID 1645839)
Summary of the method: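 Cells were seeded and left for 24 h, then dosed with compound alongside tetracycline induction of mutant EGFP-TorsinA. They were incubated for 48 h, fixed in 4% paraformaldehyde, permeabilized and imaged for mislocalization (%pathology) and cell count.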

[12] = biological target: Cytochrome P450 2D6 (Homo sapiens) (UniProt P10635); assay: Cytochrome P450 family 2 subfamily D member 6 (CYP2D6) small molecule antagonists: luciferase biochemical (cell-free) qHTS assay (AID 1645840; active = well fitted curve in the direction sought with a large enough effect in the repeat runs; an effect the other way counts as inactive or inconclusive; note: nearly all actives have a fitted effect of over 55% in size; note: potency is the fitted concentration of half-maximal effect)
Chain of Cytochrome P450 2D6 (Homo sapiens) (P10635 whole entry, looked up): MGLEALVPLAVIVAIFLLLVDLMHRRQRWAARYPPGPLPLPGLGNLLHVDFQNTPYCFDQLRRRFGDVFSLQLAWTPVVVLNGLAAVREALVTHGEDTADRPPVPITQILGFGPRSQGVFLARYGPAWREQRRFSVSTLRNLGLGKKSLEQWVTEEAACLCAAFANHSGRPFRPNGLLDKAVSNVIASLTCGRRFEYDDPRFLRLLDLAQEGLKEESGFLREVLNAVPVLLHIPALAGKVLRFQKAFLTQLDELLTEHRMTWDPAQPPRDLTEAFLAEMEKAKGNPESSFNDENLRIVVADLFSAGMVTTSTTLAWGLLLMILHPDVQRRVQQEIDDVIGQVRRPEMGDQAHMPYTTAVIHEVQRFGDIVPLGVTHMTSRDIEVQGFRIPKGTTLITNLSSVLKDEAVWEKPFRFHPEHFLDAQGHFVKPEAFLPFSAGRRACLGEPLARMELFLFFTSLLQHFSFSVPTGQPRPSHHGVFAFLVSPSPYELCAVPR
Summary of the method: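 P450-Glo CYP2D6 system: proluciferin substrate converted by enzyme to luciferin, read by luminescence proportional to activity. Enzyme-substrate mix with compound 10 min at room temperature, then NADPH regeneration 1 h before detection reagent.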

[13] = biological target: Cytochrome P450 3A4 (Homo sapiens) (UniProt P08684); assay: Cytochrome P450 family 3 subfamily A member 4 (CYP3A4) small molecule antagonists: luciferase qHTS assay (AID 1645841; active = well fitted curve in the direction sought with a large enough effect in the repeat runs; an effect the other way counts as inactive or inconclusive; note: nearly all actives have a fitted effect of over 45% in size)
Chain of Cytochrome P450 3A4 (Homo sapiens) (P08684 whole entry, looked up): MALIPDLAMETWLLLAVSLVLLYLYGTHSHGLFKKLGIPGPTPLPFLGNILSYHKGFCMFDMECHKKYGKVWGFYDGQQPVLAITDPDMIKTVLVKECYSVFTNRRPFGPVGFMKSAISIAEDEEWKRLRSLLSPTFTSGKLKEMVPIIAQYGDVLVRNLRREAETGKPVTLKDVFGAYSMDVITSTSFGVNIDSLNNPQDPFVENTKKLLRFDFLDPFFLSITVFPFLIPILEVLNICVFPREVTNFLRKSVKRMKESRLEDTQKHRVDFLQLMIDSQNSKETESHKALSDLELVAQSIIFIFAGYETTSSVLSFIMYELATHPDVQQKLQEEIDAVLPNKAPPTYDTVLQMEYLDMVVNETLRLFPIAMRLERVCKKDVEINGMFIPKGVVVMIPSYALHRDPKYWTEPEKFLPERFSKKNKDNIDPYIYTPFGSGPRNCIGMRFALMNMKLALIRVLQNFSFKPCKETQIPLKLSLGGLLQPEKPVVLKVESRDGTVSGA
Summary of the method: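 P450-Glo CYP3A4 enzyme with proluciferin substrate preincubated 10 min with compound at room temperature, then NADPH regeneration 1 h. Luciferin detection reagent added for 20 min; luminescence recorded. Ketoconazole positive control.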

[14] = biological target: Cytochrome P450 2C9 (Homo sapiens) (UniProt P11712); assay: Cytochrome P450 family 2 subfamily C member 9 (CYP2C9) small molecule antagonists: luciferase biochemical (cell-free) qHTS assay (AID 1645842; active = well fitted curve in the direction sought with a large enough effect in the repeat runs; an effect the other way counts as inactive or inconclusive; note: nearly all actives have a fitted effect of over 55% in size; note: potency is the fitted concentration of half-maximal effect)
Chain of Cytochrome P450 2C9 (Homo sapiens) (P11712 whole entry, looked up): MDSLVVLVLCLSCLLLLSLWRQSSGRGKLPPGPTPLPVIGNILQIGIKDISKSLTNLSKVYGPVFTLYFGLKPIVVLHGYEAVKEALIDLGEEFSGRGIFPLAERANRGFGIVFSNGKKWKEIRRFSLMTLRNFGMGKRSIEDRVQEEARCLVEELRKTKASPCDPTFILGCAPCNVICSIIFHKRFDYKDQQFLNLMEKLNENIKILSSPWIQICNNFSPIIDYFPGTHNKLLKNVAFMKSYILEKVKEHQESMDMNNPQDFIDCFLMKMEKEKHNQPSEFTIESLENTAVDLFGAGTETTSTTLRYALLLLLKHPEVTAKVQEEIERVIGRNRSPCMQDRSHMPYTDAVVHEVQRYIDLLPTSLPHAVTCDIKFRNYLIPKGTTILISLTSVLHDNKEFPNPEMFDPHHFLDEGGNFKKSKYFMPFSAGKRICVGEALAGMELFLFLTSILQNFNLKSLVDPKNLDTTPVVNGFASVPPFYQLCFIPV
Summary of the method: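 P450-Glo CYP2C9 system: proluciferin substrate with enzyme in mix containing 0.4% BSA, 10 min at room temperature, then NADPH regeneration solution added and incubated 1 h at 37C. Detection reagent stopped reaction; luminescence read after 20 min as RLU.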

[15] = biological target: Calcium and integrin-binding protein 1 (Homo sapiens) (UniProt Q99828); assay: Validation qHTS for Identification of Calcium Integrin Binding protein 1 (CIB1) Competitor (AID 1508618; active = well fitted curve in the direction sought with a large enough effect; an effect the other way counts as inactive or inconclusive; note: % is set by controls: 0 for no effect and ±100 for the full control effect)
Summary of the method: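 In this qHTS validation, the LOPAC set (up to 114 uM) was tested for blocking CIB1 binding to a fluorescein-tagged alphaIIb peptide, with FP detection at 480/540 nm.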

[16] = Confirmatory qHTS for VERO E6 Cytotoxicity Assay: Counterscreen for SARS-CoV-2 CPE Assay (AID 1508605); note: nearly all actives have a fitted effect of over 60% in size; note: potency is the fitted concentration of half-maximal effect

O=C(OC1C[C@H]2CC[C@@H](C1)[N+]21CCCC1)C(O)(c1ccccc1)c1ccccc1 (stereo partly specified)
inactive: Potency [1] | Potency [2]

CC(=O)Oc1ccccc1C(=O)Nc1ncc([N+](=O)[O-])s1
5.62 µM (active) and inactive: Potency [6]
active: Potency [1] 5.62 µM | Potency [2] 28.2 µM | Potency [3] 5.01 µM | Potency [4] 3.83 µM | Potency [7] 1.08 µM
inactive: Potency [5]

CN(C)CCc1c[nH]c2ccc(C[C@H]3COC(=O)N3)cc12
inactive: Potency [1] | Potency [2]

CCCSc1ccc2nc(NC(=O)OC)[nH]c2c1
inactive: Potency [1]

O=[N+]([O-])c1cc([As](=O)(O)O)ccc1O
-27.8%: activity change, negative = inhibition [6]
inactive: Potency [1] | Potency [2] | Potency [8] | Potency [9] | outcome [10] | Potency [11] | Potency [12] | outcome [13] | Potency [14] | Potency [5]

O=C(c1ccc(OCCN2CCCCC2)cc1)c1c(-c2ccc(O)cc2)sc2cc(O)ccc12
inactive: Potency [2]
active: Potency [1] 11.2 µM

NCC(O)c1ccc(O)cc1 (stereo unspecified)
inactive: Potency [1] | Potency [2] | Potency [8] | Potency [15] | outcome [10] | Potency [11] | Potency [12] | Potency [14] | Potency [5] | Potency [6]

Nc1ccncc1
inactive: Potency [1] | Potency [2] | Potency [8] | Potency [15] | outcome [10] | Potency [11] | Potency [5]
-28.2% [at 114 µM]: activity change, negative = inhibition [6]

NCC1(CC(=O)O)CCCCC1
1.13%: activity change, negative = inhibition [6]
inactive: Potency [1] | Potency [2] | Potency [8] | Potency [15] | outcome [10] | Potency [11] | Potency [12] | Potency [14] | Potency [5]

COc1cc2nc(N3CCN(C(=O)c4ccco4)CC3)nc(N)c2cc1OC
inactive: Potency [1]

NC(=O)N/N=C/c1ccc([N+](=O)[O-])o1
inactive: Potency [1] | Potency [2]

FC(F)(F)c1cccc(C2=CCN(CCc3ccc4ccccc4c3)CC2)c1
inactive: Potency [1] | Potency [2] | Potency [8] | Potency [9] | outcome [10] | Potency [11] | Potency [14] | Potency [5]
active: Potency [12] 9.8 nM

O=C1Nc2ccc(Cl)cc2[C@@](C#CC2CC2)(C(F)(F)F)O1
inactive: Potency [1] | Potency [2] | Potency [16]

CN1CCC[C@@H]1CCO[C@](C)(c1ccccc1)c1ccc(Cl)cc1
inactive: Potency [2] | Potency [16]
active: Potency [1] 4.47 µM | Potency [3] 10 µM

CCC(C(N)=O)N1CCCC1=O (stereo unspecified)
inactive: Potency [1] | Potency [2] | Potency [8] | Potency [9] | outcome [10] | Potency [11] | Potency [12] | Potency [14]
-16.2%: activity change, negative = inhibition [6]

Cc1ccc(-c2cc(C(F)(F)F)nn2-c2ccc(S(N)(=O)=O)cc2)cc1
inactive: Potency [1] | Potency [2] | Potency [16]

CCCCc1oc2ccccc2c1C(=O)c1cc(I)c(OCCN(CC)CC)c(I)c1
inactive: Potency [2] | Potency [16] | Potency [5]
active: Potency [1] 10 µM

Oc1cc(Cl)ccc1Oc1ccc(Cl)cc1Cl
active: Potency [12] 8.64 µM and 11 µM | Potency [6] 25.1 µM
inactive: Potency [1] | Potency [2] | Potency [8] | Potency [9] | outcome [10] | Potency [11]

C[C@]12CC[C@H]3[C@@H](CCC4=CC(=O)CC[C@@H]43)[C@@H]1CC[C@@H]2OC(=O)CCc1ccccc1
active: Potency [14] 27.5 µM
inactive: Potency [1] | Potency [2] | Potency [8] | Potency [9] | outcome [10] | Potency [11] | Potency [12] | outcome [13] | Potency [5]
2.01%: activity change, negative = inhibition [6]

NCC(CC(=O)O)c1ccc(Cl)cc1 (stereo unspecified)
inactive: outcome [1] inactive [at 0.573 µM] | outcome [2] inactive [at 0.573 µM] | Potency [8] | Potency [15] | activity change, negative = inhibition [9] 5.6% [at 1.07 µM] | outcome [10] | % pathology change, negative = correction [11] 14.6% [at 0.369 µM] | activity change, negative = inhibition [12] 14.3% [at 0.91 µM] | activity change, negative = inhibition [14] 15.7% [at 0.91 µM]

CNCC[C@H](Oc1cccc2ccccc12)c1cccs1
active: Potency [1] 25.1 µM | Potency [3] 10 µM
inactive: Potency [2] | Potency [16]

COc1cc2c(cc1OC)[C@@H]1CC(=O)[C@@H](CC(C)C)CN1CC2
inactive: Potency [1] | Potency [2]

Cc1c(O)cccc1C(=O)N[C@@H](CSc1ccccc1)[C@H](O)CN1C[C@H]2CCCC[C@H]2C[C@H]1C(=O)NC(C)(C)C
inactive: Potency [1] | Potency [2]
active: Potency [16] 12.6 µM | Potency [3] 3.16 µM

Cc1cccc(C)c1NC1=NCCCS1
inactive: Potency [1] | Potency [2] | Potency [8] | Potency [15] | outcome [10] | Potency [11] | Potency [14] | Potency [5]
active: Potency [12] 15500 nM
-11.5%: activity change, negative = inhibition [6]

CC/C(=C(\c1ccccc1)c1ccc(OCCN(C)C)cc1)c1ccccc1
inactive: Potency [2] | Potency [5]
active: Potency [1] 7.08 µM | Potency [16] 10 µM | Potency [4] 27.8 µM | Potency [7] 49.4 µM

C=CCN1CC[C@]23c4c5ccc(O)c4O[C@H]2C(=O)CC[C@@]3(O)[C@H]1C5
inactive: Potency [1] | Potency [2] | Potency [8] | Potency [9] | outcome [10] | Potency [11] | Potency [14] | Potency [5]
2.17%: activity change, negative = inhibition [6]
